DAT uptake mod: changed human dopamine transporter uptake under cocaine IC80 | Q01959 | LLC-PK1 hDAT cells, [14C]-dopamine uptake with cocaine IC80; actives deviate in either direction | hit rate 1.3% among 110,000 | B-score at 10 µM | AID 449768;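 active means Z score or B-score, a plate-position-corrected score, falls beyond the plate's 99.7% confidence bounds, in either direction; inactive means both scores lie inside the 99.7% bounds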;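 further: scored against the spread of the other compound wells on the same plate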
PostGolgi yeast: growth inhibition of a yeast mutant, post-Golgi transport screen; post-Golgi transport phenotypic cell assay; inhibition, % at 10 µM; hit rate 0.9% among 98,000; AID 739;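 further: yeast cells grown in 1536-well plates; yeast grown about 18 h at 30C before absorbance read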
Smad3 FoxH1 inh: inhibitors of human Smad3 transcription factor binding; TR-FRET Smad3/Dy647-FoxH1 peptide binding, europium anti-His; inhibition, % at 25 µM; hit rate 0.29% among 88,000; AID 630;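 active means compounds that reduce the energy-transfer binding signal between the protein and its labelled peptide by more than half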;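 further: 0% = Smad3 plus labelled peptide maximal FRET and 100% = peptide-only background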
Cav32 inh: inhibitors of human Cav3.2 T-type calcium channel. Cav3.2-expressing cells, Fluo-4 calcium fluorescence FDSS; stronger effect = lower value. B-score at 10 µM. hit rate 4% among 100,000;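 active means single-dose well whose peak fluorescence ratio is a statistical outlier from its plate by either plate-standardised score or position-corrected B-score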
PostGolgi ctrl: yeast control strain growth, post-Golgi counter-screen. AID 738. inhibition, % at 10 µM. efflux-deficient yeast background strain, growth absorbance A615, 16 h. hit rate 5% among 98,000
TNAP act mid DEA: activates human TNAP at intermediate phosphate acceptor concentration; P05186; purified TNAP, CDP-star luminescence, 100 mM DEA, 30 min; stronger effect = higher value; scale: 0 levamisole-inhibited, 1 vehicle-only enzyme; 64,000 tested, under 10 active; activation factor at 20 µM;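 active means activation factor of at least 2 at 20 µM, relative to controls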
Target sequence (P05186 whole entry, looked up): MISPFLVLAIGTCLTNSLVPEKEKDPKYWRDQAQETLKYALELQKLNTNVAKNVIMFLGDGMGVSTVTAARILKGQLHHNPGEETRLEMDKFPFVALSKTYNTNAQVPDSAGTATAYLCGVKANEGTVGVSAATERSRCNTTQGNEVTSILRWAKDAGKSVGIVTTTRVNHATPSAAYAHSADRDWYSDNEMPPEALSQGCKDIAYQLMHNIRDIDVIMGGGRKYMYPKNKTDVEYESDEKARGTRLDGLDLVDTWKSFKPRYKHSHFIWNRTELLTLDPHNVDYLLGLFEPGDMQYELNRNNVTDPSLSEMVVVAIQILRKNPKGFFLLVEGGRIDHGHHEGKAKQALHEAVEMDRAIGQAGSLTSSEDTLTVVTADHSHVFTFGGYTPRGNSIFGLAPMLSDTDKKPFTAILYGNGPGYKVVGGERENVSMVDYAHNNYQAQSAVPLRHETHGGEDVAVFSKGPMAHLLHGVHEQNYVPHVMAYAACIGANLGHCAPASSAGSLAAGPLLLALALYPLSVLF
Numbers without * were called inactive; . = no result given. The list is not random: actives were taken first. Their share in the collection is about 8.7%. Unless noted, no stated cut-off is given here; in the data, active means inhibition above about 30%; inactive means the rest.

SMILES | DAT uptake mod | PostGolgi yeast | Smad3 FoxH1 inh | Cav32 inh | PostGolgi ctrl | TNAP act mid DEA
O=C(CSc1nnc(-c2ccco2)o1)NC1CCCCCC1 | 1.1 | -3 | 1 | 0.8 | 4 | 0.9
O=C(c1ccco1)N1CCN(c2ncnc3scc(-c4cccs4)c23)CC1 | -0.93 | -2 | 4 | -3.1 | 27 | 1
CCN(c1ccccc1)S(=O)(=O)c1ccc(N)c(OC)c1 | . | -13 | -3 | . | 2 | .
CC(=O)c1ccc(Oc2ncnc3sccc23)c(CN2CCOCC2)c1 | -7.9* | 1 | . | 1.6 | 0 | 0.9
CCNC(=S)NNC(=O)c1cccs1 | -0.82 | -4 | . | 1.1 | 2 | .
c1ccc(C(c2nnnn2C2CCCC2)N2CCN(c3ccccc3)CC2)cc1 (configuration not stated) | -0.29 | . | 1 | -5.1* | . | .
COc1ccc2nc(NC(=O)C3CCN(S(=O)(=O)c4cccs4)CC3)sc2c1 | 2.8* | 2 | 1 | -1.9 | 37* | .
Cn1cccc1Cc1nnc(SCC(=O)Nc2cccc(Cl)c2)n1-c1ccc(F)cc1 | 0.076 | 0 | -5 | -10* | 13 | 0.9
Cc1ccc(C(c2nnnn2CCc2ccccc2)N2CCC(C)CC2)cc1 (configuration not stated) | 0.82 | . | 15 | -7.4* | . | .
CC(=O)Nc1ccc(NC2(C)C(=O)c3ccccc3C2=O)cc1 | -1.6 | -3 | 11 | 0.35 | 8 | 1
O=C(c1cc(-c2ccc(F)cc2)on1)N1CCCC1 | . | -6 | . | . | 6 | 1
COc1ccc(C(=O)CSc2nnc(-c3cccnc3)n2Cc2ccco2)cc1 | 2.4 | 2 | 9 | 0.035 | 5 | 0.9
O=[N+]([O-])c1ccc2c(c1)C(N1CCOCC1)/C(=C/COc1ccc(Cl)cc1Cl)O2 (configuration not stated) | -0.58 | -2 | . | -3.6* | 27 | .
Cc1c(C(=O)NCc2ccccc2)oc2ccc(S(=O)(=O)N3CCCC3)cc12 | 0.6 | -6 | 9 | . | 7 | 0.9
Cc1cc(NC(=O)CSC2=NCCS2)no1 | 1.2 | -5 | 6 | 0.039 | 30* | 0.9
O=C(c1ccc(CSCc2ccccc2F)o1)N1CCN(c2ccc(N3CCOCC3)nn2)CC1 | 3.4* | 0 | 1 | -0.27 | 6 | 0.9
Cc1ccc(CN(C(=O)Cn2nnc3ccccc32)C(C(=O)NCc2ccco2)c2cccs2)cc1 (configuration not stated) | -0.39 | 2 | 7 | -9.4* | 5 | 1
COc1cc2c(cc1NC(=O)C(c1ccccc1)c1ccccc1)CCCC2 | -0.015 | -8 | 15 | -6* | 5 | .
O=C(NCCOc1ccccc1)c1cncc(Br)c1 | -0.41 | 5 | . | 1.6 | -2 | .
O=C(Nc1cccnc1)Nc1ccc(Br)cc1Cl | 0.0031 | -10 | 10 | -0.34 | 35* | 0.9
CCN(CC)c1ccc(C2C3CCCCC3(O)CCN2CC(=O)N2CCCCC2)cc1 (configuration not stated) | -7.9* | 1 | -7 | -0.062 | 4 | 0.9
CSc1nnc(Cc2cc(=O)[nH]c(=O)[nH]2)n1-c1cc(C)ccc1C | -0.47 | -1 | -6 | 1.4 | 5 | 1
COCn1c(COc2ccc3ccccc3c2)nc2ccccc21 | 1.3 | . | 1 | -5.3* | . | .
CCCn1c(SCC(=O)Nc2nccs2)nnc1-c1cccnc1 | -0.48 | 8 | -3 | 0.49 | 3 | 0.9
Cc1ccc(-c2csc3ncnc(Sc4nnc(CN5CCCCCC5=O)o4)c23)cc1 | 1.3 | -5 | 40 | -6.7* | 20 | 0.9
SMILES | DAT uptake mod | PostGolgi yeast | Smad3 FoxH1 inh | Cav32 inh | PostGolgi ctrl | TNAP act mid DEA
CCOC(=O)c1cnc(-n2nc(C)cc2C)nc1Nc1ccccc1OC | 0.5 | 5 | . | 0.52 | 1 | .
Cc1cc(C)c(S(=O)(=O)Nc2cccnc2)c(C)c1 | 0.65 | -5 | -11 | 0.23 | 2 | 0.8
Fc1cccc(Cn2cc(C(=S)N3CCCCC3)c3ccccc32)c1 | 0.47 | -8 | . | -4.9* | 13 | .
NC12CCc3c(no[n+]3[O-])C1(O)CC(c1ccccc1)=[N+]2[O-] (configuration not stated) | -1.6 | -2 | 2 | 0.46 | 4 | .
Cc1ccc(CN2CC(C(=O)Nc3ccc(S(=O)(=O)Nc4cc(C)nc(C)n4)cc3)CC2=O)cc1 (configuration not stated) | 0.2 | -20 | 4 | 0.97 | 33* | 1
O=C(Nc1ccc(C(F)(F)F)cc1)C1CC(=O)N(c2ccc3c(c2)OCCO3)C1 (configuration not stated) | 1.7 | -2 | 3 | 0.72 | 14 | .
Cc1cc(C)c2c(=O)[nH]c(=O)n(Cc3ccccc3)c2n1 | -1.8 | 8 | 5 | -0.16 | 43* | 0.9
CC(=O)Oc1ccccc1-c1nc(C)nc(N(C)C(C)=O)n1 | -2.8* | 4 | 6 | -0.99 | 9 | 0.9
CCn1c(SC)nnc1-c1sc2cc(Cl)ccc2c1Cl | 2.3 | -3 | 5 | -3.9 | 70* | 1
Cc1ccc(Cl)cc1N1CCN(Cc2nnnn2Cc2ccco2)CC1 | 0.26 | 4 | -9 | -6.7* | 38* | 0.9
O=C(c1cnn2c(C(F)(F)F)cc(-c3ccco3)nc12)N1CCCc2ccccc21 | 1.9* | -5 | -15 | -2.2 | 1 | 0.9
COC(=O)c1c(-n2cnnn2)sc(C)c1C | -0.32 | 10 | -8 | -4.4 | 9 | 0.9
CC(=O)c1ccc(N2C(=O)[C@@H]3C(CCC(N)=O)NC4(C(=O)Nc5c4ccc(Cl)c5C)[C@@H]3C2=O)cc1 (some centres not stated) | -0.21 | 7 | 14 | -0.08 | 25 | 0.9
Cc1ccc(C(=O)NNC(=O)C2CCCN(c3ncccn3)C2)cc1 (configuration not stated) | 6.6* | 11 | . | 0.83 | 1 | .
O=C1CCc2cc(S(=O)(=O)NC(Cc3ccccc3)C(=O)NCC3CCCO3)ccc2N1 (configuration not stated) | -0.13 | -1 | -2 | 2.4 | 0 | 1.1
Cc1ccc(S(=O)(=O)Nc2ccc3nc(-c4cccn4C)[nH]c3c2)cc1 | -2.9* | -7 | -1 | -5.7* | -4 | 0.9
O=C(O)CCCC(=O)OCCCCc1cccs1 | -0.087 | 5 | 1 | 1.2 | -7 | 1
Cc1noc(C)c1CSc1nc2ccccc2c(=O)n1-c1ccccc1 | -0.1 | -6 | 11 | -2 | 18 | 1
O=c1[nH]c2ccccc2n1CCCSc1cnc2ccccc2n1 | 0.93 | 5 | 8 | -4.2 | 43* | .
CCCOc1ccc(N2C(=O)CC(N(CCc3ccc(OC)cc3)C(=O)c3cccc(F)c3)C2=O)cc1 (configuration not stated) | -0.0069 | -16 | . | -4.6* | 9 | .
O=C(NCCOCCOCCNC(=O)c1cccnc1)c1cccnc1 | 0.29 | -8 | -12 | -0.15 | 2 | 0.9
CCc1ccc2oc(-c3cc(N)cc(C)c3O)nc2c1 | -0.043 | -4 | 4 | -0.49 | 22 | 1
c1ccc(N2CCN(Cc3nnnn3C3CCCCC3)CC2)cc1 | 0.51 | -1 | 0 | 0.49 | 0 | 0.9

Screens (PubChem)
